NPC1 promoter act = activators of NPC1 promoter; actives 2.4% (n = 320,000); Potency, µM (highest dose often 9.22 µM), for inactives: top-dose activation, usual class: activators; AID 485313; Huh7 NPC1 promoter luciferase reporter, 24 h; further: % of control where 0% means no effect; nearly all actives have a fitted effect of over 60% in size
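Quantitative HTS used a cell-based reporter: Huh7 cells stably bearing the NPC1 promoter upstream of luciferase were treated with compounds for 24 h, and promoter activation was read as luminescence.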
ELG1 genotox = inducers of genotoxicity in HEK293T ELG1-luciferase cells; HEK293T ELG1-luciferase reporter, luminescence, 16 h; Potency, µM (top dose mostly 46 µM), without a hit: at the highest dose activity change, positive = activation, usual class: activators; actives 1.3% (n = 330,000); further: % of control where 0% means no effect; nearly all actives have a fitted effect of over 60% in size
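16 hr compound incubation (37 °C, 5% CO2) of HEK293T cells carrying luciferase-tagged ELG1; luciferase then measured by ONE-Glo luminescence after 30 min at RT.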
Rab9 prom act = activators of Rab9 promoter; Huh7 Rab9 promoter-luciferase reporter, luminescence, 24 h; Potency, µM (titrated, usually from 9.22 µM), without a hit: at the top dose activation, negative = inhibition, most hits filed as activators; actives 2.8% (n = 320,000); AID 485297; further: % of control where 0% means no effect; nearly all actives have a fitted effect of over 60% in size
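Luminescence from Amplite-detected luciferase (10 minutes, ambient) reports Rab9 promoter activation. Before that, stable Rab9-luciferase Huh7 cells (1500/well, reduced-serum OP-MEM I plus 10% FBS) were exposed to compound for 24 hours at 37C.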
FLuc counter = counter-screen for miR-21 project: firefly luciferase inhibitors or activators; actives 6.9% (n = 360,000); purified FLuc, Km substrates, luminescence inhibition; P08659; Potency, µM (top dose mostly 57.5 µM), inactives show at the highest dose activity change, negative = inhibition, hits mostly inhibitors;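 further: plate controls were vehicle for no effect and reference inhibitor for full effect; nearly all actives have a fitted effect of over 55% in size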
Target sequence (P08659 whole entry, looked up): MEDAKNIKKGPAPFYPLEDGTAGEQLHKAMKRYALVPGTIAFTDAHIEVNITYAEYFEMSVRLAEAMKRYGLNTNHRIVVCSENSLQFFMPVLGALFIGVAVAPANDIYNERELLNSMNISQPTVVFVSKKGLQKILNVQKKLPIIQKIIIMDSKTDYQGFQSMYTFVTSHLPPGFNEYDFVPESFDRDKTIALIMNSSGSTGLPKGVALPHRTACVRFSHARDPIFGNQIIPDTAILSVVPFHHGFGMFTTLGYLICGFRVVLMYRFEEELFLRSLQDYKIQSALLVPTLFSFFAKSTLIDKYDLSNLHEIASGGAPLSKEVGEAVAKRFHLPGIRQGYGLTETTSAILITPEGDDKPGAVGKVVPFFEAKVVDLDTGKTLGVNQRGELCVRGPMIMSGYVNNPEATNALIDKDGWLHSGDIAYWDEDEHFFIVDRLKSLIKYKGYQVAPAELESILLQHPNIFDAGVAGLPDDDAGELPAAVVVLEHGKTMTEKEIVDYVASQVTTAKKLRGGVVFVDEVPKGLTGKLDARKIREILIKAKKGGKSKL
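Purified P. pyralis luciferase, 10 nM final, with Km-level 10 uM D-luciferin and 10 uM ATP in 50 mM Tris acetate pH 7.5, 10 mM Mg acetate, 0.01% Tween-20, 0.05% BSA; 6-point qHTS titration about 60 µM downward; luminescence read.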
SMN2 splice enh = increases expression of the SMN2 splice variant; HEK293 SMN2-luciferase splicing reporter, luminescence, 30-36 h; AID 1458; actives 2.8% (n = 210,000); Potency, µM (doses to about 46.1 µM), without a hit: top-dose activity change, positive = activation, hits mostly activators; further: % of control where 0% means no effect; nearly all actives have a fitted effect of over 55% in size
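HEK293 cells carry an SMN2 minigene-luciferase reporter in which exon 7 inclusion puts luciferase in frame. Cells were seeded at 2000 cells/well, attached for 10-12 hours, then exposed to compounds for 30-36 hours at 37C before ONE-Glo luminescence.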
ELG1 DNA repair = ELG1-dependent DNA repair inhibition; HEK293T ELG1-luciferase reporter, luminescence, 16 h; DNA damage induced by 5-fluorouridine; Potency, µM (top dose mostly 46.1 µM), inactives show at the highest dose activity change, negative = inhibition, hits mostly inhibitors; actives 2.3% (n = 330,000); further: on the % scale 0 is the no-effect control and ±100 the full control effect; nearly all actives have a fitted effect of over 55% in size
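Luminescence from the luciferase reporter, measured 30 min after ONE-Glo reagent at room temperature, was the read-out. Beforehand, 2,000 cells per well were exposed for 16 hr at 37 °C to 5-fluorouridine together with compound or vehicle.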
The depositor's hits bear a star; ? = inconclusive; / = not tested or not shown; [ ] = dose if it differs, or a comment. Hits are enriched below; roughly 9.2% of the tested compounds scored in any of these assays. The call rests on the fitted dose curve; in most records, active means well fitted curve in the direction sought with a large enough effect; inconclusive means small, poorly fitted or top-dose-only effect, or another doubt; inactive means no such curve, though single readings can be large; an effect the other way counts as inactive or inconclusive. Potency means the concentration at half of the fitted maximal effect.

SMILES	NPC1 promoter act	ELG1 genotox	Rab9 prom act	FLuc counter	SMN2 splice enh	ELG1 DNA repair
COc1cccc(NC(=O)Nc2cc(C)on2)c1	27%	8%	23%	?	/	?
COC(=O)c1cccn(CC(=O)c2ccc(Cl)cc2Cl)c1=O	0%	5%	-6%	15µM*	7%	10%
Cc1ccc(NC(=O)c2oc3ccc(S(=O)(=O)N4CCOCC4)cc3c2C)cc1C	-1%	8%	-2%	-13%	1%	?
O=C(CSc1nnc(-c2ccccn2)n1Cc1ccccc1)Nc1ccc2c(c1)OCO2	-3%	-1%	-3%	-1%	-17%	21µM*
Cc1cc(C)c(C#N)c(SCc2nc3ccccc3c(=O)[nH]2)n1	?	8.2µM*	?	2.4µM*	0.79µM*	?
CCOc1ccc(C(c2c(C)[nH]n(-c3ccccc3)c2=O)c2c(C)[nH]n(-c3ccccc3)c2=O)cc1OC	/	/	/	3µM*	-1%	/
Cc1cc(C)nc(NC(=O)/C=C/c2ccc3c(c2)OCO3)c1	3.2µM*	?	2.5µM*	2.1µM*	/	?
COc1ccc(-n2ncc3c(NC(C)C)ncnc32)cc1	0.28µM*	?	0.32µM*	1.3µM*	2.8µM*	?
COc1ccccc1N1CCN(S(=O)(=O)CCNC(=O)Cc2ccc(Cl)cc2)CC1	/	/	/	1%	/	/
CSc1ncccc1C(=O)OCC(=O)NC(N)=O	7%	4%	-8%	-2%	7%	21%
CC(C)(C)N(CC#CCC1(O)c2ccccc2-c2ccccc21)CCO	6%	-2%	-1%	0%	/	?
CCCS(=O)(=O)c1cnc(C2COc3ccccc3O2)nc1N (stereo not given)	-23%	?	-32%	0.12µM*	/	?
CCCCOc1ccc(-c2ncc(N)cn2)cc1	1.8µM*	?	2.8µM*	6.7µM*	/	?
Cc1cccc2c1[nH]c1nc(N/N=C\c3ccco3)nnc12	11%	3%	14%	-12%	-1%	13%
CCCCOC(=O)c1ccc(NC(=O)c2cc(Cl)c(Cl)cc2C(=O)O)cc1	0%	4%	-7%	21µM*	/	5%
COc1ccc(Nc2nc(N)nc(CSc3nccn3C)n2)cc1	1.4µM*	?	1.8µM*	21µM*	/	?
COc1cccc(/C=N/NC(=O)c2ccc(-c3ccccc3)cc2)c1O	-33%	2%	-29%	2%	-78%	?
Cc1ccc(S(=O)(=O)NCCC(=O)N2CCN(c3ccccc3)CC2)cc1C	/	-3%	/	/	/	?
Cc1cccc(NC(=O)c2sc3nc(-c4ccc(F)cc4)cn3c2C)n1	4%	4%	-2%	-14%	-26%	13%
Cc1ccc2nc(-c3ccsc3)c(Nc3ccccc3C)n2c1	/	/	/	4%	20%	/
Cc1cccc(C(=O)O/N=C2\CCCc3ccccc32)c1	?	-1%	21%	0.67µM*	-15%	?
CC(NC(=O)CCc1nnc(-c2ccc(-c3ccccc3)cc2)o1)c1nccs1 (stereo not given)	18%	4%	13%	17µM*	10µM*	?
CC#CCOC(=O)c1c(C)nc2sc3c(c2c1N)CCC(O)C3 (stereo not given)	-10%[46.1 µM]	16µM*	-24%[46.1 µM]	?	-59%	-11%
CC(=O)Cn1ncc(N(C)Cc2ccccc2)c(Cl)c1=O	?	?	?	17µM*	/	?
Cc1cnc(NC(=O)C2CCCO2)s1 (stereo not given)	-7%	-1%	14%	2%	-3%	10%
SMILES	NPC1 promoter act	ELG1 genotox	Rab9 prom act	FLuc counter	SMN2 splice enh	ELG1 DNA repair
CCCc1cc(C(=O)NCc2ccco2)no1	17%	?	?	?	4%	?
COc1ccc(-n2nc(C(=O)NCC(=O)NC3CCCCCC3)c3ccccc3c2=O)cc1OC	-3%	-10%	8%	?	/	18µM*
CCOc1ccccc1NC(=O)COc1ccc2ccc(=O)oc2c1	1%	14%	-4%	0%	/	-5%
Cc1cc(OCC(=O)Nc2ccc(C(=O)OC3CCCCC3)cc2)cc(C)c1Cl	/	/	/	-5%	1%	/
Nc1ccc2c(c1)C/C(=C/c1ccco1)C2=O	2.8µM*	21µM*	2µM*	0.6µM*	?	?
CCCCc1ccc(NC(=O)c2ccc3c(c2)CCN3S(=O)(=O)c2ccccc2)cc1	/	/	/	1%	-42%	/
C/C(=N\NC(N)=O)c1ccc(-n2ccnc2)cc1	-5%	6%	1%	-1%	-3%	22%
CN(C)c1ncc2nc(-c3ccccc3)c(=O)n(C3CC3)c2n1	/	/	/	/	6%	/
O=C(CSc1nnc(-c2c[nH]c3ccccc23)n1CC1CCCO1)Nc1ccc2c(c1)OCCO2 (stereo not given)	7%	0%	1%	-17%	17%	5%
O=C(CSc1nc2[nH]ncc2c(=O)[nH]1)N1CCCCC1	1%	2%	10%	0%	8%	-6%
Cc1ccc(OCC(=O)NC(=S)Nc2ccc(S(=O)(=O)Nc3cc(C)on3)cc2)c(Br)c1	0%	4%	-5%	1.5µM*	/	16%
O=C(CCc1nnc(-c2ccc(-c3ccccc3)cc2)o1)N1CCCCC1	?	?	?	13µM*	/	?
Cc1ccc(CNC(=O)NC2COc3ccccc3C2)cc1 (stereo not given)	/	/	/	-2%	/	/
Cc1scc(C(=O)N/N=C/c2ccsc2)c1C	?	10µM*	2.8µM*	2.1µM*	18µM*	?
Cc1ccc(NC(=O)c2ccccc2)cc1C	13%	8%	6%	15µM*	/	?
CN1CCN(C(=O)c2cc3sc4ccccc4c3s2)CC1	0.63µM*	?	0.71µM*	3µM*	/	?
Cc1ccnc(N2CCN(C(=O)CSc3nc4ccccc4nc3N3CCC(C)CC3)CC2)c1	-2%	-4%	3%	-7%	-20%	21µM*
O=S(=O)(c1cccs1)N1CCN(CCOc2ccc(Cl)cc2)CC1	-10%	-1%	-18%	/	/	-18%
COc1ccc(Cn2c(=O)[nH]c3cc(C(=O)N4CCN(c5ccccc5F)CC4)ccc3c2=O)cc1	-10%	3%	0%	2%	/	6%
CCOC(=O)C1CCN(C(=O)c2ccccc2CCc2ccccc2)CC1	-1%	-5%	9%	1%	/	1%
COc1ccc2nc(SCc3nc(N)nc(Nc4ccccc4)n3)[nH]c2c1	-6%	-1%	14%	13µM*	-13%	?
CCCn1c(-c2ccc(F)cc2)nc2c(NCCCN(CCO)CCO)nc(C)nc21	/	/	/	/	7%	/
O=C(CNC(=O)c1ccccc1O)N/N=C/c1cc(Br)ccc1OC(=O)/C=C/c1ccco1	-40%	-4%	-23%	-11%	-103%	4.1µM*
COc1cc(SC)ccc1C(=O)NCCOc1ccc(F)cc1	?	21µM*	?	5.4µM*	14µM*	?

Screens as filed in PubChem BioAssay.
